Compound activity (PubChem)
Only some compounds are listed: those with a hit (about 1.2% of all), similar ones and a draw of the others.
APOBEC3G inh: APOBEC3G DNA deaminase inhibitors, primary screen, biochemical, fluorescence, single-stranded DNA substrate, uHTS; DNA dC->dU-editing enzyme APOBEC-3G (Homo sapiens), Q9HC16; recombinant A3G, ssDNA deamination FAM/TAMRA fluorescence; inhibition, % at 20 µM; 330,000 compounds, 0.28% hits;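 active means inhibition of at least 40% at 20 µM, with no more than 30% in the related APOBEC3A deaminase screen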;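 further: plate controls were DMSO wells with A3G for no effect and wells lacking A3G enzyme for full effect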
Target sequence (Q9HC16 whole entry, looked up): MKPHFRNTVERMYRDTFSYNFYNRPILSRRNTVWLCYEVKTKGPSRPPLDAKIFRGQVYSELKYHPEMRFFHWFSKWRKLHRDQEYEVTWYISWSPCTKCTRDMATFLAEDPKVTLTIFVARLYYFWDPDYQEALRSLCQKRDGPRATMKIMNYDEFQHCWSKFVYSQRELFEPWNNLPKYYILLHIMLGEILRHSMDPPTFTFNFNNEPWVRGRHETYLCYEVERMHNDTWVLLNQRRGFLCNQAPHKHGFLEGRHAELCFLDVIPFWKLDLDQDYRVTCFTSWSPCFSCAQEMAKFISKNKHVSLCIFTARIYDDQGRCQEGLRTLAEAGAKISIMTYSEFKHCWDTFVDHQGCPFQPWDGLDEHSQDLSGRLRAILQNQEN
NALP1 yeast inh: NALP1 inflammasome inhibitors in reconstituted yeast, colorimetric, S. cerevisiae, triplicate retest; 280,000 compounds, 0.61% hits; S. cerevisiae NALP1/ASC/caspase-1 growth, X-gal OD620, 72 h; AID 2071, 2009; inhibition, % at 10 µM; in the data active means inhibition mostly above about 24%, no sharp cut-off; inactive means mostly below about 32%
APOBEC3A inh: APOBEC3A ssDNA deaminase inhibitors, primary screen, selectivity assay for APOBEC3G inhibitor project, biochemical, FAM/TAMRA oligo cleavage fluorescence | 330,000 compounds, 0.41% hits | inhibition, % at 20 µM | DNA dC->dU-editing enzyme APOBEC-3A (Homo sapiens), P31941 | recombinant A3A, FAM/TAMRA ssDNA deamination fluorescence;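 active means at least 40% inhibition at 20 µM here, with at most 30% in a related deaminase screen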;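 further: plate controls were A3A with DMSO for no effect and wells lacking A3A enzyme for full effect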
Target sequence (P31941 whole entry, looked up): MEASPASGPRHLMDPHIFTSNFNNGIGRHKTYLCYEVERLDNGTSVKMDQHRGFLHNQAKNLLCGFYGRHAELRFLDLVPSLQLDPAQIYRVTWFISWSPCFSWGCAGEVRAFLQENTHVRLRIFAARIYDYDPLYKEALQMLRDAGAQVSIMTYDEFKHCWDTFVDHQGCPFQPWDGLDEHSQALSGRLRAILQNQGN
PolyA inh: polyadenylation inhibitors in yeast reporter cells, primary screen, luminescence, S. cerevisiae | S. cerevisiae SKY197-pL101 polyadenylation reporter, beta-gal luminescence; efflux-impaired pdr1/pdr3 knockout yeast; score 100 = 6 SD above DMSO | activity score, % at 12 µM | 300,000 compounds, 0.02% hits | AID 1875, 2009;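 active means lowest replicate activity score at least 50, where 100 means six control SD above control mean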;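 further: yeast exposed to compound for 9 h at 30 °C; higher score means more reporter readthrough which indicates perturbed polyadenylation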
* hit, by the source's call; . = not tested or not shown; + = active, no number; ! = not confirmed by another sample.

SMILES	APOBEC3G inh	NALP1 yeast inh	APOBEC3A inh	PolyA inh
S=c1[nH]nc(-c2ccc(Br)cc2)n1-c1ccc(Br)cc1	-4.5	16.7	-7.6	-7.5
Oc1c(I)cc(Cl)c2cccnc12	5.9	70.0*	26.2	-18.1
COC(=O)C1=C(C)NC(=O)NC1c1ccc(OC(=O)c2ccco2)cc1 (stereo not given)	-10.8	17.9*	0.9	21.3
CCOC(=O)N1CCC(N2C(=O)c3ccc(C(=O)Nc4ccc(OC)c(OC)c4)cc3C2=O)CC1	-5.6	-3.1	-4.7	-1.9
Cc1ccc(S(=O)(=O)NC(C)(C)C)cc1C(=O)OCC(=O)N1CCCC1=O	-8.9	.	-3.5	-7.7
Cn1c(/C=C/c2ccc(Cl)cc2Cl)c([N+](=O)[O-])c(=O)n(C)c1=O	-8.7	-3.6	-0.3	-41.3
CCC1CCCCN1C(=O)CSc1nnc(-c2ccc(OC)cc2)o1 (stereo not given)	-6.8	43.6*	-0.8	-4.8
Cc1cnn(-c2nc(-c3ccccc3)cc(-c3ccccc3)n2)c1	-3.0	3.1	0.2	-38.9
O=S(=O)(c1ccc2c(c1)OCCO2)N1CCCN(S(=O)(=O)c2c(F)cccc2F)CC1	5.7	.	1.2	.
CCC(=O)NCCCOc1ccccc1	-4.0	26.9*	-0.1	5.2
Clc1cccc(OCCN2CCN(CCOc3cccc(Cl)c3)CC2)c1	-0.4	64.3*	-0.5	-55.9
CCc1nn(CC(=O)NCCc2ccc(S(N)(=O)=O)cc2)c(=O)c2cc3sccc3n12	-1.6	24.2	-5.9	2.5
N=c1n(CCN2CCOCC2)c2ccccc2n1CC(O)COc1ccccc1 (stereo not given)	9.7	15.6	6.2	10.8
CN(C)c1ccc(C2Nc3cccc4cccc(c34)N2)cc1	-6.5	39.3*	-5.8	16.4
Cc1ccc(N=CNc2ccc(C)cc2C)c(C)c1	-4.5	41.4*	-0.8	-2.5
O=[N+]([O-])c1ccc(O)c2ncccc12	30.5	157.6*	-2.2	-6.7
Cc1ccc(C)c(S(=O)(=O)N(C)Cc2cccs2)c1	-2.8	.	-2.1	.
Cc1cccnc1NC(=O)Nc1ccc(F)cc1	-9.0	27.8*	-0.4	7.7
COCCN1Cc2cccc(C(=O)Nc3cc(OC)ccc3OC)c2C1=O	0.6	27.9*	2.7	11.6
COc1cc(/C=N/Nc2nc(Nc3ccc(C)cc3)nc(-n3nc(C)cc3C)n2)cc(OC)c1OC	-2.8	42.3*	2.3	7.0
Cc1cc(C)c(NC(=O)C2CCCN2CCC(C)C)c(C)c1 (stereo not given)	-3.0	-78.8	0.1	-7.9
O=C(Cn1c(=O)oc2cc(S(=O)(=O)N3CCCC3)ccc21)N1CCN(c2ccccc2)CC1	0.6	38.9*	0.8	13.9
COc1ccc(CC(=O)N/N=C/c2ccc(-c3ccc(F)cc3)o2)cc1OC	6.1	21.2	2.6	2.2
CC(C)c1ccc(/C=C/C(=O)Nc2ccc(CN3CCOCC3)cc2)cc1	-4.3	39.5*	-3.7	-53.7
COc1ccccc1N1CCN(S(=O)(=O)CCNC(=O)C2CC2)CC1	20.5	.	8.8	-0.6
SMILES	APOBEC3G inh	NALP1 yeast inh	APOBEC3A inh	PolyA inh
COc1ccc(CCNC(=O)C2CCCN(S(=O)(=O)c3ccc(F)cc3)C2)cc1 (stereo not given)	6.2	6.4	-5.4	-0.4
Cc1cccc(C)c1OCC(=O)N1CCc2ccccc2C1	-8.2	0.7	-5.2	-8.1
O=C(Nc1ncccc1O)c1ccc(Oc2ccccc2)cc1	-6.2	43.4*	-6.6	3.0
CCOC(=O)C(=CNc1nc(-c2ccc3ccccc3c2)cs1)C(=O)OCC	-6.3	-1.4	-2.4	2.3
C=CCOc1ccc(/C=C/C(=O)OCC(=O)N(C)CC(=O)Nc2ccc(F)cc2)cc1	-5.5	.	1.3	-7.2
CC(=O)Nc1ccc(N(C(=O)c2ccco2)C(C(=O)NC2CCCC2)c2ccncc2)cc1 (stereo not given)	0.3	9.7	2.0	2.1
CSc1nc(-c2ccccc2)nc(N2CCCC2)c1C(C)=O	-5.7	4.1	-1.9	-27.4
COc1ccc(CCn2c(SCCN3CCCCC3)nc3ccccc3c2=O)cc1OC	-2.3	34.1*	-0.9	23.6
CCCCCCCCCCCC(=O)NC(C(=O)O)C(O)c1ccccc1 (stereo not given)	-2.3	26.7*	-2.1	-10.6
C=C1C(=O)C=C2CN(C(=O)c3ccccc3)[C@@](Cc3ccc(F)cc3)(C(=O)OC)[C@@H]12	4.2	63.1*	-5.3	-11.1
Cc1ccc(-n2c3c(c(=O)[nH]c2=S)C(C(F)(F)F)(C(F)(F)F)NC(=O)N3)cc1	-6.9	41.2*	-3.7	23.9
O=C(C1CCN(S(=O)(=O)c2cccc3nsnc23)CC1)N1CCn2c1nc1ccccc12	-0.6	6.4	1.2	-27.5
Cc1ccc(NC(=O)C2=NNC(=O)CC2)cc1F	5.2	36.0*	5.4	14.9
COc1ccc(C(=O)C2CCCN(Cc3c(C)[nH]c4ccccc34)C2)c(OC)c1 (stereo not given)	-8.9	33.3*	-0.9	18.0
CCn1cc(/C=N\NC(=O)c2ccc3c(c2)c(C)c(C)n3Cc2ccccc2)c(C)n1	2.8	5.8	19.5	14.5
O=C(Cn1cc2c(n1)CCCC2)NCCCN1CCN(Cc2ccccc2)CC1	-3.7	0.3	3.4	-7.5
COc1cccc(F)c1C(C[N+](=O)[O-])c1c(N)n(C)c(=O)n(C)c1=O (stereo not given)	-1.5	+	-0.1	-26.3
Cc1ccc(S(=O)(=O)N(C(=O)c2ccncc2)c2ccc(OC(=O)c3ccncc3)c3ccccc23)cc1	-3.9	48.1*	0.0	-26.5
Oc1ccc(-c2n[nH]c(=S)n2Cc2ccco2)cc1	49.4*	-10.1	-1.1	15.1
CC(C)c1ccc(N=C2NN=C(c3cccs3)CS2)cc1	4.7	37.5*	-0.3	12.2
CSc1ncccc1C(=O)OCC(=O)N(CC(C)C)c1c(N)n(Cc2ccccc2)c(=O)[nH]c1=O	-0.3	14.4	-0.6	2.2
CSc1nc(-c2ccccc2)nc(N2CCN(C)CC2)c1C(C)=O	0.2	34.0*	8.6	24.4
O=C(c1ccc(Br)cc1)C(CN1CCOCC1)c1ccccc1 (stereo not given)	-10.9	39.3*	-6.9	-14.1
Cc1cccc(NC(=O)NNS(=O)(=O)c2ccc(F)cc2)c1	2.6	28.2	2.3	28.2
COc1cc(C(C(=O)NC(C)(C)C)N(C(=O)CNC(=O)c2cccs2)c2cccnc2)cc(OC)c1OC (stereo not given)	-13.9	7.4	-3.5	-10.0
O=C(COC(=O)c1c(Cl)cccc1Cl)NCC1CCCO1 (stereo not given)	-7.9	-2.8	-1.2	-1.4
CCN(CC)C(=S)SSC(=S)N(CC)CC	6.5	102.2*	-0.5	-0.3
OC(COc1ccc(OCc2ccccc2)cc1)CN1CCOCC1 (stereo not given)	3.7	39.2*	-5.5	-0.2
O=C(CCCCCn1c(=O)[nH]c2ccsc2c1=O)NCc1cccs1	-1.4	19.3	5.3	11.4
Cc1c(Cl)cccc1NC(=O)CNCc1ccccc1F	-1.6	12.1	2.3	-9.7
